Hits are enriched below; roughly 12% of the tested compounds scored in any of these assays.
AMA1 RON2 block – inhibitors of Plasmodium falciparum AMA1-RON2 interaction. AlphaScreen AMA1-biotinylated RON2 peptide binding. Potency, µM (top dose mostly 58.2 µM), without a hit: top-dose activity change, negative = inhibition, actives largely listed as inhibitors. 360,000 tested, 0.2% active. AID 720542;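 further: 0% = vehicle wells and -100% = peptide control; nearly all actives have a fitted effect of over 45% in size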
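AMA1 (3D7) with his tag at 25 nM final met compounds first, then biotinylated RON2 peptide at 25 nM; detection used donor plus acceptor beads, 10 µg/mL apiece, read by AlphaScreen after 30 min at room temperature.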
SARS PLP yeast – SARS-CoV PLP inhibition in yeast; S. cerevisiae expressing SARS-CoV PLpro, growth rescue; Potency, µM (top dose mostly 32.9 µM), without a hit: at the top dose activity, positive = growth rescue, actives largely listed as activators; 330,000 tested, 0.19% active; AID 485353; calls by dose curve; further: 0% is about no effect; nearly all actives have a fitted effect of over 55% in size
HCV inhibitor – blocks hepatitis C virus; Potency, µM (highest dose often 41.8 µM), for the others: at the highest dose activity change, negative = inhibition, usual class: inhibitors; 340,000 tested, 3.4% active; Huh7.5.1 HCVcc-Cre infection, luciferase reporter, 44 h; further: on the % scale 0 is the no-effect control and ±100 the full control effect
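Cells (1,000/well) were plated 4 h before compound, then infected with HCVcc-Cre virus (~0.5 moi). After 44 h further culture, infection was read as luciferase luminescence following a 15 min substrate incubation at room temperature.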
NS1 inh – influenza NS1 inhibition; Potency, µM (doses to about 46.1 µM), for inactives: top-dose activity, positive = more growth; 270,000 tested, 0.4% active; calls by dose curve; further: actives are rising curves; nearly all actives have a fitted effect of over 50% in size
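Recovery from NS1-induced slow growth read by OD600 in budding yeast switched to galactose assay medium (pH 6.0, -URA) at 1:100 dilution. Compound 23 nl per well; the matching strain lacking NS1 serves as control.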
Pf growth 96h – inhibits malaria parasite growth, 96 h. AID 504834. Potency, µM (titrated, usually from 28.7 µM), without a hit: at the top dose activity change, negative = inhibition, most hits filed as inhibitors. P. falciparum luciferase reporter growth, 96 h. 320,000 tested, 6.9% active; further: on the % scale 0 is the no-effect control and ±100 the full control effect
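Compounds incubated with erythrocytes infected by luciferase-expressing P. falciparum (2% hematocrit, 0.05% parasitemia final) for 96 hours, 37 C in 5% CO2. Growth inhibition scored as decreased luciferase luminescence.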
Pf growth 48h – P. falciparum growth inhibition at 48 hours (one generation); P. falciparum luciferase growth in erythrocytes, 48 h; Potency, µM (titrated, usually from 28.7 µM), inactives show at the top dose activity change, negative = inhibition, hits mostly inhibitors; 310,000 tested, 5.9% active; AID 504832; further: on the % scale 0 is the no-effect control and ±100 the full control effect
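Here the parasites carry a stable luciferase gene and grow inside erythrocytes in Albumax-based RPMI medium with compound for one erythrocytic cycle. Activity is scored as loss of luminescent signal.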
Numbers without * were called inactive; ? = inconclusive; . = not tested or not shown. Unless noted, the call rests on the fitted dose curve; in most records, active means well fitted curve in the direction sought with a large enough effect; inconclusive means small, poorly fitted or top-dose-only effect, or another doubt; inactive means no such curve, though single readings can be large; an effect the other way counts as inactive or inconclusive. Potency means the concentration at half of the fitted maximal effect.

SMILES | AMA1 RON2 block | SARS PLP yeast | HCV inhibitor | NS1 inh | Pf growth 96h | Pf growth 48h
CC(=O)OCC1OC(n2ccc3ccccc32)C(OC(C)=O)C(OC(C)=O)C1OC(C)=O (stereo unspecified) | 0.0% | 0.1% | 11.6% | -5.2% | . | 11.1%
Cc1nc2c(-c3ccc(F)cc3)c(C)nn2c(C)c1CCC(=O)Nc1ccccc1F | 3.0% | 1.3% | -14.3% | -5.6% | 9.28µM* | ?
CCOC(=O)c1c(NC(=O)c2ccccc2Cl)sc2c1CCc1ccccc1-2 | 16.5% | -5.7% | 7.94µM* | 11.6% | ? | ?
CC1(C)N(O)C2CCCCC2N1O (stereo unspecified) | 25.8% | -8.3% | 20.4% | 0.5% | ? | 0.037µM*
CCn1c(SCCOc2ccc(Cl)cc2)nnc1-c1cccs1 | 2.7% | -7.2% | -19.2% | -90.6% | 9.28µM* | ?
COc1ccc(N2CCN(C(CNC(=O)c3cccc(Cl)c3)c3cccnc3)CC2)cc1 (stereo unspecified) | -12.2% | 0.6% | ? | -16.8% | 1.85µM* | ?
CC(Cc1ccc(O)c(O)c1)C(C)Cc1ccc(O)c(O)c1 (stereo unspecified) | ? | . | 10µM* | . | 15.1µM* | ?
COc1ccc(OCc2ccc(/C=N\NC(=O)c3sccc3C)o2)cc1 | 67.7% | -3.3% | -16.6% | 15.4% | 34.7% | 34.5%
Cc1nc2c(-c3ccccc3)c(C)nn2c(C)c1CCC(=O)NC(C)CCc1ccco1 (stereo unspecified) | -6.2% | -2.3% | -16.2% | 1.3% | 10.4µM* | .
COc1ccc(C)cc1NC(=O)c1ccc([N+](=O)[O-])cc1[N+](=O)[O-] | -2.5% | -0.6% | ? | 2.6% | ? | -15.8%
COc1cc(/C=C2\C[C@H]3[C@@H]4CC=C5C[C@@H](N6CCCC6)CC[C@]5(C)[C@H]4CC[C@]3(C)[C@H]2O)cc(OC)c1OC | -14.8% | . | 7.08µM* | . | . | .
O=C1CC(c2ccc(F)cc2)Cc2nc(N3CCN(c4ccccc4)CC3)ncc21 (stereo unspecified) | -1.7% | 3.0% | -3.5% | 0.1% | . | 2.5%
O=C(NCC1CCCO1)c1ccc(COc2ccc(F)cc2)o1 (stereo unspecified) | 3.2% | 2.0% | 5.0% | -4.3% | -18.3% | 37.0%
OC(COc1ccc(CNCCc2ccccc2F)cc1)CN1CCCCC1 (stereo unspecified) | -1.5% | 0.6% | ? | 2.4% | -11.7% | 6.57µM*
COc1ccc(CCNC(=O)CSc2cn(Cc3cccc(C)c3)c3ccccc23)cc1OC | -3.0% | -8.4% | 10µM* | 22.6% | 9.28µM* | ?
COc1ccccc1Cn1c(SCC#N)nc2cc(C(=O)N3CCC4(CC3)OCCO4)ccc2c1=O | -1.0% | 4.0% | ? | . | 9.28µM* | ?
O=C(OCc1ccccc1)c1ccc(NCc2cc(O)ccc2O)cc1 | -29.4% | . | 5.01µM* | . | . | .
CCOC(=O)N1CCN(CC(=O)Nc2c(C(=O)OC)[nH]c3ccccc23)CC1 | 4.3% | 1.6% | -12.4% | -24.5% | 4.7% | ?
COC(=O)c1[nH]c2ccccc2c1NC(=O)CN1CCC(C(N)=O)(N2CCCCC2)CC1 | 9.5% | 5.6% | -3.0% | -2.2% | . | 13.1µM*
COC(=O)c1[nH]c2cc(OC)ccc2c1NC(=O)CN1CCN(c2cccc(C)c2)C(C)C1 (stereo unspecified) | -25.6% | -21.5% | 10µM* | -15.2% | 10.4µM* | 11.7µM*
Cc1cc(N/N=C/c2c(O)ccc3ccccc23)nc(-c2ccccc2O)n1 | 50.7% | ? | ? | 18.4% | ? | 6.57µM*
C/C(=N\NC(=S)Nc1cccc(C)c1)c1ccccc1 | 28.9% | ? | ? | -42.7% | 5.22µM* | ?
CC1CC(C)CN(c2ncc3c(n2)CC(c2ccccc2Cl)CC3=O)C1 (stereo unspecified) | -3.7% | -2.1% | -2.2% | -7.0% | 14.7µM* | 10.4µM*
Nc1ccc2ccccc2c1C(=O)c1ccccc1 | 2.9% | . | 2.3% | . | . | .
CCn1c(CN2CCN(c3ccc(OC)cc3)CC2)nc2cc(S(=O)(=O)N(C)C)ccc21 | -4.2% | 0.4% | ? | -1.4% | ? | ?
SMILES | AMA1 RON2 block | SARS PLP yeast | HCV inhibitor | NS1 inh | Pf growth 96h | Pf growth 48h
COCCN1C(=O)Cc2c1nc(N)c1c(N)nc(N3CCN(c4ccc(F)cc4)CC3)c(C#N)c21 | 73.1% | -3.0% | -25.4% | 8.7% | ? | 7.38µM*
CC(C)(C)c1cc(NCc2ccccn2)n2ncc(-c3ccc(Cl)cc3)c2n1 | 78.4% | 0.0% | ? | 1.3% | ? | 3.29µM*
O=C(O)c1ccccc1OCC1CCCO1 (stereo unspecified) | -1.6% | 2.5% | 30.0% | 4.1% | 34.3% | 14.5%
C=C1C(=O)O[C@@H]2[C@H]1[C@@H](OC(=O)/C(C)=C/C)C/C(C)=C\C(=O)/C=C(\C)[C@@H]2O | 3.3% | -0.5% | 11.2µM* | -1.9% | ? | ?
CC1=NN(C(N)=S)C(=O)C1N=Nc1ccc(Br)cc1 (stereo unspecified) | 38.0% | 5.7% | -7.8% | -11.6% | ? | 9.28µM*
CCOC(=O)c1c(C)n(CCOc2ccccc2)c2ccc(O)cc12 | 6.7% | 0.3% | 10.5% | -5.8% | ? | -12.4%
O=C(/C=C/c1ccc(S(=O)(=O)N2CCOCC2)cc1)NCCCn1ccnc1 | -7.8% | -2.1% | 24.4% | . | 8.0% | 9.3%
CC(C)Cc1nnc(NC(=O)CCC(=O)N2CCN(c3ccccc3F)CC2)s1 | 4.8% | -8.5% | 5.3% | -8.0% | -0.2% | 13.3%
Cc1ccccc1C(=O)Nc1nncs1 | 2.2% | 0.3% | 23.9% | -1.2% | . | 10.2%
Cc1cc(C(=O)Nc2ccc3ccccc3c2)c(C)o1 | -10.3% | -5.3% | -9.3% | -8.4% | 22.0% | 292.9%
COC(=O)CCCC(=O)N1CCC(CCC(=O)NCc2ccc(F)cc2)CC1 | 14.1% | -9.2% | 9.4% | 4.4% | 14.7µM* | -19.2%
CC(=O)n1cc([C@@H]2C=C(C(=O)NCc3ccccc3)O[C@H](OCCCCO)C2)c2ccccc21 | 4.5% | -1.5% | -16.0% | 3.9% | ? | ?
Clc1ccc2c(N3CCNCC3)ccnc2c1 | -5.5% | . | -0.1% | 2.9% | . | ?
COc1ccc(/C=C/C(=O)c2ccc3c4c(cccc24)CC3)cc1OC | -24.4% | -4.3% | ? | 4.4% | ? | ?
CN(c1ccccc1C(=O)Nc1ccc(CC#N)cc1)S(=O)(=O)c1ccccc1 | 25.6% | 2.8% | 4.2% | 2.3% | 11.9% | 0.0%
Cn1c(=O)c(C#N)c(-c2ccc(F)cc2)c2cc(C(=O)c3cc(Cl)cc(Cl)c3O)cnc21 | -7.4% | -18.5% | 11.2µM* | -103.9% | ? | ?
O=S(=O)(NCCc1csc(-c2ccc(C(F)(F)F)cc2)n1)c1ccc2c(c1)OCCO2 | 3.1% | -18.6% | ? | -9.8% | -0.2% | -0.7%
CCCn1c(SCC(=O)Nc2cccc(NC(C)=O)c2)nnc1C(C)C | 4.3% | 7.5% | 13.4% | -8.0% | 4.15µM* | 10.8%
NC(=O)CC(NC(=O)c1ccccc1)c1ccc(NCCN2CCCCC2)c([N+](=O)[O-])c1 (stereo unspecified) | 2.8% | 9.7% | -1.7% | 43.1% | ? | -22.8%
COC(=O)c1sc(SC)c(S(=O)(=O)C(C)C)c1N/N=C(\C#N)C(=O)c1ccccc1 | -23.5% | 0.0% | 7.0% | 11.1% | 0.0% | -8.7%
O=C(Cc1ccccc1)Nc1ccc(C(=O)NCC2COc3ccccc3O2)cc1 (stereo unspecified) | 0.0% | 18.8% | -22.4% | -2.8% | 0.4% | 2.0%
COc1cc(/C=N\NC(=O)CNC(=O)C2COc3ccccc3O2)ccc1O (stereo unspecified) | 8.8% | 10.2% | 7.6% | 6.1% | 23.8% | 2.1%
CCOc1cc2c(cc1OCC)-n1cccc1C(c1ccc(F)cc1)NC2 (stereo unspecified) | ? | -0.5% | -18.2% | -0.6% | 20.4% | ?
NC(N)=NC(=O)c1nc(Cl)c(N2CCCCCC2)nc1N | -9.3% | . | ? | -8.7% | 9.28µM* | 4.65µM*
